Measurements as given in publication PMC7862700, “An all-to-all approach to the identification of sequence-specific readers for epigenetic DNA modifications on cytosine”.

Key:
Experiment in all cases: DAPPL (digital affinity profiling via proximity ligation, sequencing); 10 mM Tris-HCl pH 7.5, 50 mM NaCl, 1 mM DTT, 4% glycerol, room temperature, 30 min; GST-TFs on glutathione beads, 16-mer random dsDNA library, 0.1% formaldehyde crosslink after washing; high values mean tight binding
Details in all cases: protein: recombinant; tags: N-terminal GST; dsDNA, one strand shown
FLI1 = target: T1, FLI1 (Homo sapiens, UniProt Q01543 1-452)
T1 sequence: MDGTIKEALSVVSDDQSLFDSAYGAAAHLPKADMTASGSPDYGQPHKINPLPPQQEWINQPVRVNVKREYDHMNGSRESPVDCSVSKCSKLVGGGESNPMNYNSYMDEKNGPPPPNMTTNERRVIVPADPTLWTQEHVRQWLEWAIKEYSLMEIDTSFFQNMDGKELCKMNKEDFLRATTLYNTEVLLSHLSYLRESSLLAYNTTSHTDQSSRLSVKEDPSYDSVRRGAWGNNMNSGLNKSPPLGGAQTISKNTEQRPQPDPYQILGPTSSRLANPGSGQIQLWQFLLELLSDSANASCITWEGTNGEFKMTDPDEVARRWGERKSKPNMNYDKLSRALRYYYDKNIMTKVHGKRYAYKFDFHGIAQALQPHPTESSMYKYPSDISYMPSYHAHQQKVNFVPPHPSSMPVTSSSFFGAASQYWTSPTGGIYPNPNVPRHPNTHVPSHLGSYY
In short: (§1)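 Human transcription factors were made in yeast as GST fusions, captured on glutathione beads and barcoded with DNA. With a tag-only sample included, the pool was incubated with 200 nmole of a random double-stranded 16-mer DNA library in Tris/NaCl/DTT/glycerol buffer at room temperature for 30 min, then crosslinked with 0.1% formaldehyde after washing, ligated by proximity, amplified and sequenced. For binding signal, each hexamer's read frequency for a factor is divided by its frequency for the tag-only sample.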

ELK1 = target: T2, ELK1 (Homo sapiens, UniProt P19419 1-428)
T2 sequence: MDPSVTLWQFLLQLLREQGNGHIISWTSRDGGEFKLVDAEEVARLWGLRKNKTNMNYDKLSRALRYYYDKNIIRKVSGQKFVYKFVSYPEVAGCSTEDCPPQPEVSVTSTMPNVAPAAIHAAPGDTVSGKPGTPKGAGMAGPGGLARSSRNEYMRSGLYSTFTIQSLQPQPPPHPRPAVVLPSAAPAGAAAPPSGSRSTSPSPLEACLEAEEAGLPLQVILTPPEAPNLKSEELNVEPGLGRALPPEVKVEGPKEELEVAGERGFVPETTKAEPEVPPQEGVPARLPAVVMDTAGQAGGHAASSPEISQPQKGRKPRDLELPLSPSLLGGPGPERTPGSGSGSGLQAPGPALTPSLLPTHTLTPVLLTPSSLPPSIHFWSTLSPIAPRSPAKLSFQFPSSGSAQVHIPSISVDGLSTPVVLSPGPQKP
In short: as §1

GABPA = target: T3, GABPA (Homo sapiens, UniProt Q06546 1-454)
T3 sequence: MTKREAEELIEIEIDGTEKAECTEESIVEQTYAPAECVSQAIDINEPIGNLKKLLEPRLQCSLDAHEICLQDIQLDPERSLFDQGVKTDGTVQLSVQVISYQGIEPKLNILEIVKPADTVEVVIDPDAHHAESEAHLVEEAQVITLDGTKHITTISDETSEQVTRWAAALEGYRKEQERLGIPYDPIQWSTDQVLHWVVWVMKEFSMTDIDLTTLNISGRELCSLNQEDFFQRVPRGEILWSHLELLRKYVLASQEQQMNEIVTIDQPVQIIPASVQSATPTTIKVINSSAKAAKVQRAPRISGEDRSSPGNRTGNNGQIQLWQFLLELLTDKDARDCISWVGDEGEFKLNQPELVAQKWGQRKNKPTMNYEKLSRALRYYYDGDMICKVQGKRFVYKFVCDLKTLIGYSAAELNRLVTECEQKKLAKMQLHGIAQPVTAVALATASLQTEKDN
In short: as §1

ERG = target: T4, ERG (Homo sapiens, UniProt P11308 1-479)
T4 sequence: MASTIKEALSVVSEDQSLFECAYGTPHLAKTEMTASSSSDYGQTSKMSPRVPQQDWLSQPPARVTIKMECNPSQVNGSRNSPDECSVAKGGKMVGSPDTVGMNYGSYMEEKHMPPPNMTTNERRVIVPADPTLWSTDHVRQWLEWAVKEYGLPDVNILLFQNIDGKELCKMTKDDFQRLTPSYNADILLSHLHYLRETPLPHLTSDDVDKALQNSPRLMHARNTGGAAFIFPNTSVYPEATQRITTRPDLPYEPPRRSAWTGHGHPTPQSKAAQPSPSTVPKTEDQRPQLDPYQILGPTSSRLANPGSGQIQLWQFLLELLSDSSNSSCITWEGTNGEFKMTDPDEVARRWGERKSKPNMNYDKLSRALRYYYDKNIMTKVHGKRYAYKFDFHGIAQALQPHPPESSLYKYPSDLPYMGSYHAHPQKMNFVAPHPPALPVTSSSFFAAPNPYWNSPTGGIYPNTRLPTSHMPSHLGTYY
In short: as §1

ELF1 = ELF1 (Homo sapiens, UniProt P32519 1-619)
In short: as §1

EHF = target: T5, EHF (Homo sapiens, UniProt Q9NZC4 1-300)
T5 sequence: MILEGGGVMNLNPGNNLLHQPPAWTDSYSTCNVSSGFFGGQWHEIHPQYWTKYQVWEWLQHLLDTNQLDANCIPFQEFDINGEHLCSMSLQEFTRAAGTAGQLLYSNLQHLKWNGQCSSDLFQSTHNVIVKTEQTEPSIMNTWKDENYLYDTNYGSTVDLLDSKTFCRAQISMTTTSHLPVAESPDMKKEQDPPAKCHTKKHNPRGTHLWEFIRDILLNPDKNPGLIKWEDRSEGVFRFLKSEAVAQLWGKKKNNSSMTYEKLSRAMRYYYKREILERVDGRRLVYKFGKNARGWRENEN
In short: as §1

SPI1 = SPI1 (Homo sapiens, UniProt P17947 1-270)
In short: as §1

SPIB = SPIB (Homo sapiens, UniProt Q01892 1-262)
In short: as §1

ELK3 = target: T6, ELK3 (Homo sapiens, UniProt P41970 1-407)
T6 sequence: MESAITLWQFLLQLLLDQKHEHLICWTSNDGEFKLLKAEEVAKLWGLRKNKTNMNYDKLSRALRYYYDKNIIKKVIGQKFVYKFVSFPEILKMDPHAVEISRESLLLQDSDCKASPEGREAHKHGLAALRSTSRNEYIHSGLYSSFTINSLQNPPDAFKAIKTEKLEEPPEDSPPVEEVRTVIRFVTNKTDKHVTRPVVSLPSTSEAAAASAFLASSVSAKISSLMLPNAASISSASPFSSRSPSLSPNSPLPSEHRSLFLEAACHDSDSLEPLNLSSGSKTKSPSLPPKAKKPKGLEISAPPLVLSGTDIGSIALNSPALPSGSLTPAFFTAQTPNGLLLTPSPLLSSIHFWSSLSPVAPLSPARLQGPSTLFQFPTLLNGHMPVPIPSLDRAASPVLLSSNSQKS
In short: as §1

FEV = target: T7, FEV (Homo sapiens, UniProt Q99581 1-238)
T7 sequence: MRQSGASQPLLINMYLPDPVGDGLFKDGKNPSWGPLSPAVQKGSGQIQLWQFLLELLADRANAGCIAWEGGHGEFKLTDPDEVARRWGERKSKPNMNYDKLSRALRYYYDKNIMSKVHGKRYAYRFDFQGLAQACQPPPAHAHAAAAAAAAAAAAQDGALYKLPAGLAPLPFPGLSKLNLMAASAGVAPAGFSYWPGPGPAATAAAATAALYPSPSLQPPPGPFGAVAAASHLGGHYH
In short: as §1

ETV5 = ETV5 (Homo sapiens, UniProt P41161 1-510)
In short: as §1

SPIC = target: T8, SPIC (Homo sapiens, UniProt Q8N5J4 1-248)
T8 sequence: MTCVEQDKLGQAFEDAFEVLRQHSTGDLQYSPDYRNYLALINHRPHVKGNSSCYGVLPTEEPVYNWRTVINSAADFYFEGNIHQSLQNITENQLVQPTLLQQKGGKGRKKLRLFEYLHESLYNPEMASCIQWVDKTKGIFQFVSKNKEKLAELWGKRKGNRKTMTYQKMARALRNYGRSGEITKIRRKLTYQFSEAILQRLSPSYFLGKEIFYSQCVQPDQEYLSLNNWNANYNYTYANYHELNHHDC
In short: as §1

ELF4 = ELF4 (Homo sapiens, UniProt Q99607 1-663)
In short: as §1

ELK4 = target: T9, ELK4 (Homo sapiens, UniProt P28324-2 1-405)
T9 sequence: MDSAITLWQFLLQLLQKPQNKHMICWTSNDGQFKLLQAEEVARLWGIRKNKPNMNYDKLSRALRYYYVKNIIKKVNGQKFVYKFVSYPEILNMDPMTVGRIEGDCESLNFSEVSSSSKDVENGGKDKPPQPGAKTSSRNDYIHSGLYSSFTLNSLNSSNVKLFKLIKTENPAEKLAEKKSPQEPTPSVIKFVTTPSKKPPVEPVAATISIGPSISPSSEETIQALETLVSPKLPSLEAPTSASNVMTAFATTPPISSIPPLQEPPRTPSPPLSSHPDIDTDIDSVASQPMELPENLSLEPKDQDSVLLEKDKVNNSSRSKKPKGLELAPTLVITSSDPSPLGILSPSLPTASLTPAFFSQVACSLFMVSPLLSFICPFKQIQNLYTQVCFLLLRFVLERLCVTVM
In short: as §1

ETV2 = target: T10, ETV2 (Homo sapiens, UniProt O00321 1-342)
T10 sequence: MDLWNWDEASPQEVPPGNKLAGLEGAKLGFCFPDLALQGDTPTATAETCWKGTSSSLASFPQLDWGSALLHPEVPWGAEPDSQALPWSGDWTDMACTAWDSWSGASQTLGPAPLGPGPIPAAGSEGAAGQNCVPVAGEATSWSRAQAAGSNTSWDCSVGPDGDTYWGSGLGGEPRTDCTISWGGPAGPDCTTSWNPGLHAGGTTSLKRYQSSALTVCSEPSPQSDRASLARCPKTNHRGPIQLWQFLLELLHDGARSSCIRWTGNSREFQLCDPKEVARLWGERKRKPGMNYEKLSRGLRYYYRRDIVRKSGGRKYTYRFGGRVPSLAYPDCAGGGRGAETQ
In short: as §1

ELF3 = target: T11, ELF3 (Homo sapiens, UniProt P78545 1-371)
T11 sequence: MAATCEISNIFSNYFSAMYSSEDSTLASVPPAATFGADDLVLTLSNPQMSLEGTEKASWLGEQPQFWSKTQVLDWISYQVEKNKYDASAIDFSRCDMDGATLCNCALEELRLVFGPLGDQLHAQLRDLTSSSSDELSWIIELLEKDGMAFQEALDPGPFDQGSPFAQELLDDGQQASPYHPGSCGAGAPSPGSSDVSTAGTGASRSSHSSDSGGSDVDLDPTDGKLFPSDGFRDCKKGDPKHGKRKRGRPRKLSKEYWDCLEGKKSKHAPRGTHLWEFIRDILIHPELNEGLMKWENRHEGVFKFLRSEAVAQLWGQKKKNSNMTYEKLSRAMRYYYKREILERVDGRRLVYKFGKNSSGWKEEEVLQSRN
In short: as §1

CRX = CRX (Homo sapiens, UniProt O43186 1-299)
In short: as §1

ETV1 = ETV1 (Homo sapiens, UniProt P50549 1-477)
In short: as §1

Sequence of ETV1 (P50549 whole entry): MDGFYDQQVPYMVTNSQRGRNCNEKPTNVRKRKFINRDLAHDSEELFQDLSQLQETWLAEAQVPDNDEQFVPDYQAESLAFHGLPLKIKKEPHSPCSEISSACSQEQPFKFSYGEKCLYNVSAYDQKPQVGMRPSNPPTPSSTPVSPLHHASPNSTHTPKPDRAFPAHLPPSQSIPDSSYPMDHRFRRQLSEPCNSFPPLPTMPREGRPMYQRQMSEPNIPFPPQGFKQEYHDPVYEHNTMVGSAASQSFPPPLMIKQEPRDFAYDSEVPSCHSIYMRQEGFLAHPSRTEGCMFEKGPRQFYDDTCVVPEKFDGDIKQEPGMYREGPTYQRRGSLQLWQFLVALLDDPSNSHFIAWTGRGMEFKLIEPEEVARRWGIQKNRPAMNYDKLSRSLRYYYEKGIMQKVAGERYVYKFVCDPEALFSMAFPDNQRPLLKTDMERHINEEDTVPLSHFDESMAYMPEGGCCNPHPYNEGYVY
Sequence of CRX (O43186 whole entry): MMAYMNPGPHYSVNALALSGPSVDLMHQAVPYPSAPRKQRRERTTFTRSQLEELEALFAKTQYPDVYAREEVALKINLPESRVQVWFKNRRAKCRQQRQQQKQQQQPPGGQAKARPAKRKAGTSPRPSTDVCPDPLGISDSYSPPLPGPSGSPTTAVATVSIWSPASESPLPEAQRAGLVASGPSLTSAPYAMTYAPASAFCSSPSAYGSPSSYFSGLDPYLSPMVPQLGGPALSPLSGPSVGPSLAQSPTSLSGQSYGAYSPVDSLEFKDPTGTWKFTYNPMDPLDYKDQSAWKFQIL
Sequence of ETV5 (P41161 whole entry): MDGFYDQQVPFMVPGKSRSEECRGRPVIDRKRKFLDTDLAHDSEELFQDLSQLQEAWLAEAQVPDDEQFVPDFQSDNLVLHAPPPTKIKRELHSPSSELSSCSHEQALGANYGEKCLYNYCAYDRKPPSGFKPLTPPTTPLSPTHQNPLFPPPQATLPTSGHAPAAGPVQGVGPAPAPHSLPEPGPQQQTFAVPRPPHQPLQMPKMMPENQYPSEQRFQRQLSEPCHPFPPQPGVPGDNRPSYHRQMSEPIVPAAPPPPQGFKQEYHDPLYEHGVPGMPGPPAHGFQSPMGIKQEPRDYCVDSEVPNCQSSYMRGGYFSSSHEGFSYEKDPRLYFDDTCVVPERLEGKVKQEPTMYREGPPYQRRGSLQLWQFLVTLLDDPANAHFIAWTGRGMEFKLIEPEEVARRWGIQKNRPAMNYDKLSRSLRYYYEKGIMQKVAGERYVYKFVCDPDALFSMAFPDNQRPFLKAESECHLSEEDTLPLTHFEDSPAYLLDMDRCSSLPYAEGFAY
Sequence of ELF4 (Q99607 whole entry): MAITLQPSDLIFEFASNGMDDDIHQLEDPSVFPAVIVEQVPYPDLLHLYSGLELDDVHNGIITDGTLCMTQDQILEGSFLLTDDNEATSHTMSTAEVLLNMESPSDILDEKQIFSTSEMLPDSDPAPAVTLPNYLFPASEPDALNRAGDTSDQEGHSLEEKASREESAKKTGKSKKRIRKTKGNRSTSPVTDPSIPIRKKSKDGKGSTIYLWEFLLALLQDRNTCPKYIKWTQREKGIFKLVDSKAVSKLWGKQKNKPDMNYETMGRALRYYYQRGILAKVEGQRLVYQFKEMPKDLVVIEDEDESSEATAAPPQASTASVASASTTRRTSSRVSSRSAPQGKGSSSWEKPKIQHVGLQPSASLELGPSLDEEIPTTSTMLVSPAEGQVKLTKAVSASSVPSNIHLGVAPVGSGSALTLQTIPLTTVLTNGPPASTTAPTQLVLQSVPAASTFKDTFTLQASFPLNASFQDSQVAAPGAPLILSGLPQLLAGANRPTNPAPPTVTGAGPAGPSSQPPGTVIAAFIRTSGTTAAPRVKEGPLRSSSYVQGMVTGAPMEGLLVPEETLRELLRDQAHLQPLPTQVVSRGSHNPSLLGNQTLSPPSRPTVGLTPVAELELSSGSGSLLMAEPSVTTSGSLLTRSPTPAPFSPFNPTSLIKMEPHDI
Sequence of SPIB (Q01892 whole entry): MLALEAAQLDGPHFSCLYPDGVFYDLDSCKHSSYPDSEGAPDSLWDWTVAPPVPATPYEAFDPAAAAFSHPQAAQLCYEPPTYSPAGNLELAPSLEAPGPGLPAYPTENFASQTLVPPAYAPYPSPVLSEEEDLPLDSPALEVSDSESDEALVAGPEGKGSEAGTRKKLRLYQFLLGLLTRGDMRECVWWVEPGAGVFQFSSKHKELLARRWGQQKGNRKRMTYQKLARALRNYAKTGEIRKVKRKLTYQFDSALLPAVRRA
Sequence of ELF1 (P32519 whole entry): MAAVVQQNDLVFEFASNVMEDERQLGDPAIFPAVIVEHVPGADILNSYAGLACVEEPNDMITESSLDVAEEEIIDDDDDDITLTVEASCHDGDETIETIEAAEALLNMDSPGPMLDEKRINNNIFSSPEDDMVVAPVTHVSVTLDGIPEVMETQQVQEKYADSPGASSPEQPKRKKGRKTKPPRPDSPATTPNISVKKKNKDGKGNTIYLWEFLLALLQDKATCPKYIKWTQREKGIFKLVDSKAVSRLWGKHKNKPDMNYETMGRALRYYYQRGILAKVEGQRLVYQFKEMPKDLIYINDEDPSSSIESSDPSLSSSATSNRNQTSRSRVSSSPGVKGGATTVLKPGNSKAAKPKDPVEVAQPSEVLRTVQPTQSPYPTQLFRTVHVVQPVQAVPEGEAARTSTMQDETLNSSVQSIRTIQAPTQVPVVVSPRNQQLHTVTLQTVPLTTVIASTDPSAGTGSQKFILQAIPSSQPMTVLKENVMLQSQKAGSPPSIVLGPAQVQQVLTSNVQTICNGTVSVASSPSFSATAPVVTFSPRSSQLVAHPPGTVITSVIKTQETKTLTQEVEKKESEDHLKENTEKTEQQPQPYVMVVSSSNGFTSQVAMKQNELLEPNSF

## CCCTTG
FLI1
  binding signal: 1.14 fold enrichment (6-mer frequency, TF over GST control)
ELK1
  binding signal: 1.21 fold enrichment (6-mer frequency, TF over GST control)
GABPA
  binding signal: 1.24 fold enrichment (6-mer frequency, TF over GST control)
ERG
  binding signal: 1.23 fold enrichment (6-mer frequency, TF over GST control)
ELF1
  binding signal: 1.3 fold enrichment (6-mer frequency, TF over GST control)
EHF
  binding signal: 1.22 fold enrichment (6-mer frequency, TF over GST control)
SPI1
  binding signal: 1.16 fold enrichment (6-mer frequency, TF over GST control)
SPIB
  binding signal: 1.19 fold enrichment (6-mer frequency, TF over GST control)
ELK3
  binding signal: 1.2 fold enrichment (6-mer frequency, TF over GST control)
FEV
  binding signal: 1.16 fold enrichment (6-mer frequency, TF over GST control)
ETV5
  binding signal: 1.11 fold enrichment (6-mer frequency, TF over GST control)
SPIC
  binding signal: 1.26 fold enrichment (6-mer frequency, TF over GST control)
ELF4
  binding signal: 1.25 fold enrichment (6-mer frequency, TF over GST control)
ELK4
  binding signal: 1.2 fold enrichment (6-mer frequency, TF over GST control)
ETV2
  binding signal: 1.23 fold enrichment (6-mer frequency, TF over GST control)
ELF3
  binding signal: 1.19 fold enrichment (6-mer frequency, TF over GST control)
CRX
  binding signal: 1.01 fold enrichment (6-mer frequency, TF over GST control)
ETV1
  binding signal: 1.19 fold enrichment (6-mer frequency, TF over GST control)

## CTACGT
FLI1
  binding signal: 1.29 fold enrichment (6-mer frequency, TF over GST control)
ELK1
  binding signal: 1.23 fold enrichment (6-mer frequency, TF over GST control)
GABPA
  binding signal: 1.18 fold enrichment (6-mer frequency, TF over GST control)
ERG
  binding signal: 1.19 fold enrichment (6-mer frequency, TF over GST control)
ELF1
  binding signal: 1.13 fold enrichment (6-mer frequency, TF over GST control)
EHF
  binding signal: 1.25 fold enrichment (6-mer frequency, TF over GST control)
SPI1
  binding signal: 1.08 fold enrichment (6-mer frequency, TF over GST control)
SPIB
  binding signal: 1.27 fold enrichment (6-mer frequency, TF over GST control)
ELK3
  binding signal: 1.31 fold enrichment (6-mer frequency, TF over GST control)
FEV
  binding signal: 1.28 fold enrichment (6-mer frequency, TF over GST control)
ETV5
  binding signal: 1.09 fold enrichment (6-mer frequency, TF over GST control)
SPIC
  binding signal: 1.17 fold enrichment (6-mer frequency, TF over GST control)
ELF4
  binding signal: 1.24 fold enrichment (6-mer frequency, TF over GST control)
ELK4
  binding signal: 1.24 fold enrichment (6-mer frequency, TF over GST control)
ETV2
  binding signal: 1.03 fold enrichment (6-mer frequency, TF over GST control)
ELF3
  binding signal: 1.01 fold enrichment (6-mer frequency, TF over GST control)
CRX
  binding signal: 1.01 fold enrichment (6-mer frequency, TF over GST control)
ETV1
  binding signal: 1.3 fold enrichment (6-mer frequency, TF over GST control)
